# Paper PMC7862700, “An all-to-all approach to the identification of sequence-specific readers for epigenetic DNA modifications on cytosine”
# Biological target: ELF1 (Homo sapiens, UniProt P32519 1-619)
# Test: DAPPL (digital affinity profiling via proximity ligation, sequencing); 10 mM Tris-HCl pH 7.5, 50 mM NaCl, 1 mM DTT, 4% glycerol, room temperature, 30 min; GST-TFs on glutathione beads, 16-mer random dsDNA library, 0.1% formaldehyde crosslink after washing; high values mean tight binding
# Conditions: protein: recombinant; tags: N-terminal GST; dsDNA, one strand shown
# In short: (§1)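 In yeast, human transcription factors were expressed with a GST fusion, then pulled down on glutathione beads and given DNA barcodes. Pooled with a tag-only sample, they were exposed to 200 nmole of a 16-mer random double-stranded DNA library (Tris/NaCl/DTT/glycerol buffer, room temperature, 30 min), washed, crosslinked with 0.1% formaldehyde, proximity-ligated using BsaI/T4 ligase for 1 h at 37 °C, PCR-amplified and read on an Illumina NextSeq500. Each hexamer's frequency of reads for a factor, divided by the matching frequency for the tag-only sample, gives the binding signal.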
# ELF1, sequence (P32519 whole entry): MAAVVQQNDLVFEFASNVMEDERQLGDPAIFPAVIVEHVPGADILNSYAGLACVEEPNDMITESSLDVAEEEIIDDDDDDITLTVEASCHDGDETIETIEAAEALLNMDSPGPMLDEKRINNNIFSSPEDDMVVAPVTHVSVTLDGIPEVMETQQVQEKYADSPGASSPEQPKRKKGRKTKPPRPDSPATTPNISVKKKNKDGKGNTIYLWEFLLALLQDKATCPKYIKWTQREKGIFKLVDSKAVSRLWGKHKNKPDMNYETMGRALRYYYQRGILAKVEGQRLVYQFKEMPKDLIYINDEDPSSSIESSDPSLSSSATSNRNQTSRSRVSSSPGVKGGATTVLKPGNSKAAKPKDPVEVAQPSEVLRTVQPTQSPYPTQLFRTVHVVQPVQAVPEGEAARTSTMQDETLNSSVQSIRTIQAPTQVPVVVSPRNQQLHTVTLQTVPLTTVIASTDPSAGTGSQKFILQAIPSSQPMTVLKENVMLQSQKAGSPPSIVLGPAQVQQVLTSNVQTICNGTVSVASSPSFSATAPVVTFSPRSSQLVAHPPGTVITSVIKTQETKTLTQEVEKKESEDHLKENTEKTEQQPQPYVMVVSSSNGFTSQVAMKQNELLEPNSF
row,Sequence,binding signal
1,ATTGAG,"1 fold enrichment (6-mer frequency, TF over GST control)"
2,CACCCA,"1.01 fold enrichment (6-mer frequency, TF over GST control)"
3,AATGTG,"1 fold enrichment (6-mer frequency, TF over GST control)"
4,GCGTTG,"1.01 fold enrichment (6-mer frequency, TF over GST control)"

# Biological target: T1, EHF (Homo sapiens, UniProt Q9NZC4 1-300)
# T1 sequence: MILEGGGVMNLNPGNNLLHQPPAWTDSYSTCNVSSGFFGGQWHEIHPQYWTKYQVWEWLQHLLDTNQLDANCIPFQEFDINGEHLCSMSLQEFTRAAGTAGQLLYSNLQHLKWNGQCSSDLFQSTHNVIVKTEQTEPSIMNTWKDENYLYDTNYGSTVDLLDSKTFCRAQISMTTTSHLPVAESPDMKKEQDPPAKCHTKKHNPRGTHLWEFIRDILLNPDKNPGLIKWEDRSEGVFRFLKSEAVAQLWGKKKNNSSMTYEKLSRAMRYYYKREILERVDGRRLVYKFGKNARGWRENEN
# Test: as above
# Conditions: protein: recombinant; tags: N-terminal GST; dsDNA, one strand shown
# In short: as §1
row,Sequence,binding signal
1,TGTGAT,"1.03 fold enrichment (6-mer frequency, TF over GST control)"
2,GCCGTC,"1.1 fold enrichment (6-mer frequency, TF over GST control)"
3,TGGCCA,"1.05 fold enrichment (6-mer frequency, TF over GST control)"
4,CACACC,"1.04 fold enrichment (6-mer frequency, TF over GST control)"
5,TTGACG,"1.2 fold enrichment (6-mer frequency, TF over GST control)"
6,GTCGAC,"1.01 fold enrichment (6-mer frequency, TF over GST control)"
7,CATGGC,"1.02 fold enrichment (6-mer frequency, TF over GST control)"
8,AGTTTT,"1.02 fold enrichment (6-mer frequency, TF over GST control)"
9,GTTTGT,"1.03 fold enrichment (6-mer frequency, TF over GST control)"
10,GCCGCA,"1.04 fold enrichment (6-mer frequency, TF over GST control)"
11,CCATGG,"1.06 fold enrichment (6-mer frequency, TF over GST control)"
12,ACTCGG,"1.04 fold enrichment (6-mer frequency, TF over GST control)"
13,ATTGAG,"1.01 fold enrichment (6-mer frequency, TF over GST control)"
14,GACGAC,"1.06 fold enrichment (6-mer frequency, TF over GST control)"
15,GTGGCA,"1.03 fold enrichment (6-mer frequency, TF over GST control)"
16,GCAGCC,"1.03 fold enrichment (6-mer frequency, TF over GST control)"

# Biological target: SPI1 (Homo sapiens, UniProt P17947 1-270)
# Test: as above
# Conditions: protein: recombinant; tags: N-terminal GST; dsDNA, one strand shown
# In short: as §1
row,Sequence,binding signal
1,GATACA,"1.01 fold enrichment (6-mer frequency, TF over GST control)"
2,CGCGGC,"1.05 fold enrichment (6-mer frequency, TF over GST control)"
3,TGGCCA,"1.05 fold enrichment (6-mer frequency, TF over GST control)"
4,ATGCGT,"1.03 fold enrichment (6-mer frequency, TF over GST control)"
5,TTGACG,"1.04 fold enrichment (6-mer frequency, TF over GST control)"
6,TGATTG,"1.04 fold enrichment (6-mer frequency, TF over GST control)"
7,TGTCAA,"1 fold enrichment (6-mer frequency, TF over GST control)"
8,GTCGAC,"1.08 fold enrichment (6-mer frequency, TF over GST control)"
9,ACTGTC,"1 fold enrichment (6-mer frequency, TF over GST control)"
10,CATGGC,"1.04 fold enrichment (6-mer frequency, TF over GST control)"
11,CCATGG,"1.05 fold enrichment (6-mer frequency, TF over GST control)"
12,ATTGAG,"1 fold enrichment (6-mer frequency, TF over GST control)"
13,GTGGCA,"1.04 fold enrichment (6-mer frequency, TF over GST control)"

# Biological target: SPIB (Homo sapiens, UniProt Q01892 1-262)
# Sequence (Q01892 whole entry): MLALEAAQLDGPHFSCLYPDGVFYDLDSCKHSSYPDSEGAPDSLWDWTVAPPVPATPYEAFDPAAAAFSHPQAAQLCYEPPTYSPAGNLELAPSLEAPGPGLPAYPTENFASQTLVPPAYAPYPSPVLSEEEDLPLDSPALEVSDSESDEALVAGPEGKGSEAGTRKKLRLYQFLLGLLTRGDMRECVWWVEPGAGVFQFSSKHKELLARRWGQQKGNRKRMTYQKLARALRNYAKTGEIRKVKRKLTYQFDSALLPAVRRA
# Test: as above
# Conditions: protein: recombinant; tags: N-terminal GST; dsDNA, one strand shown
# In short: as §1
row,Sequence,binding signal
1,TCAGCC,"1.05 fold enrichment (6-mer frequency, TF over GST control)"
2,CAAAGT,"1.04 fold enrichment (6-mer frequency, TF over GST control)"
3,CAAGCT,"1.04 fold enrichment (6-mer frequency, TF over GST control)"
4,TGTGAT,"1.01 fold enrichment (6-mer frequency, TF over GST control)"
5,TGGCCA,"1.13 fold enrichment (6-mer frequency, TF over GST control)"
6,ATGCGT,"1.03 fold enrichment (6-mer frequency, TF over GST control)"
7,TTGACG,"1.11 fold enrichment (6-mer frequency, TF over GST control)"
8,TGATTG,"1.09 fold enrichment (6-mer frequency, TF over GST control)"
9,TGTCAA,"1.02 fold enrichment (6-mer frequency, TF over GST control)"
10,ACTGTC,"1.05 fold enrichment (6-mer frequency, TF over GST control)"
11,AGTTTT,"1.08 fold enrichment (6-mer frequency, TF over GST control)"
12,CGGCCC,"1.07 fold enrichment (6-mer frequency, TF over GST control)"
13,CGTACG,"1.01 fold enrichment (6-mer frequency, TF over GST control)"
14,CACCCA,"1.03 fold enrichment (6-mer frequency, TF over GST control)"
15,AATGTG,"1 fold enrichment (6-mer frequency, TF over GST control)"
16,CCCGCG,"1.11 fold enrichment (6-mer frequency, TF over GST control)"
17,GCAGCC,"1.08 fold enrichment (6-mer frequency, TF over GST control)"

# Biological target: T2, ELK3 (Homo sapiens, UniProt P41970 1-407)
# T2 sequence: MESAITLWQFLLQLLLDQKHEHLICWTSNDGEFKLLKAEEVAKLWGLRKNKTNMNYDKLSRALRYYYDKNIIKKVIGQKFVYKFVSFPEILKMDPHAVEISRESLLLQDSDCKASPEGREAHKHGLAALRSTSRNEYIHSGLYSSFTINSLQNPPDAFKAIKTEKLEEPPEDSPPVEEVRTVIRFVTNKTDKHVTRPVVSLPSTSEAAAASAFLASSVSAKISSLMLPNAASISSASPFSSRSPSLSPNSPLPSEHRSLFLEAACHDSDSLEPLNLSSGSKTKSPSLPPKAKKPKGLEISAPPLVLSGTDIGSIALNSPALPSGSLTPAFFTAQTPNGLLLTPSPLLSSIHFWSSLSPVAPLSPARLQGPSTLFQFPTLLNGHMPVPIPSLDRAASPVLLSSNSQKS
# Test: as above
# Conditions: protein: recombinant; tags: N-terminal GST; dsDNA, one strand shown
# In short: as §1
row,Sequence,binding signal
1,TCAGCC,"1.13 fold enrichment (6-mer frequency, TF over GST control)"
2,CAAAGT,"1.06 fold enrichment (6-mer frequency, TF over GST control)"
3,GATACA,"1.03 fold enrichment (6-mer frequency, TF over GST control)"
4,CAAGCT,"1.03 fold enrichment (6-mer frequency, TF over GST control)"
5,CGCGGC,"1 fold enrichment (6-mer frequency, TF over GST control)"
6,TGGCCA,"1.1 fold enrichment (6-mer frequency, TF over GST control)"
7,TTGACG,"1.08 fold enrichment (6-mer frequency, TF over GST control)"
8,TGATTG,"1.11 fold enrichment (6-mer frequency, TF over GST control)"
9,GTGTAC,"1.03 fold enrichment (6-mer frequency, TF over GST control)"
10,GTCGAC,"1.06 fold enrichment (6-mer frequency, TF over GST control)"
11,CATGGC,"1.04 fold enrichment (6-mer frequency, TF over GST control)"
12,AGTTTT,"1.14 fold enrichment (6-mer frequency, TF over GST control)"
13,GTTTGT,"1.06 fold enrichment (6-mer frequency, TF over GST control)"
14,GCCGCA,"1.04 fold enrichment (6-mer frequency, TF over GST control)"
15,CCATGG,"1.06 fold enrichment (6-mer frequency, TF over GST control)"
16,ACTCGG,"1.06 fold enrichment (6-mer frequency, TF over GST control)"
17,GACGAC,"1.03 fold enrichment (6-mer frequency, TF over GST control)"
18,GTGGCA,"1.04 fold enrichment (6-mer frequency, TF over GST control)"

# Biological target: T3, FEV (Homo sapiens, UniProt Q99581 1-238)
# T3 sequence: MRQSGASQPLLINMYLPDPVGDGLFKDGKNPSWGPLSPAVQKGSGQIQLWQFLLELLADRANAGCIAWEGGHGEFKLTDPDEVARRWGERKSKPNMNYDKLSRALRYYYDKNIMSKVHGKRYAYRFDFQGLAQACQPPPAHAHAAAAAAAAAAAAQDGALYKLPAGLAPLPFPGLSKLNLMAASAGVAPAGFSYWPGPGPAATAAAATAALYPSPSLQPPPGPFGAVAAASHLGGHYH
# Test: as above
# Conditions: protein: recombinant; tags: N-terminal GST; dsDNA, one strand shown
# In short: as §1
row,Sequence,binding signal
1,TCAGCC,"1.04 fold enrichment (6-mer frequency, TF over GST control)"
2,CGCGGC,"1.06 fold enrichment (6-mer frequency, TF over GST control)"
3,TGGCCA,"1.13 fold enrichment (6-mer frequency, TF over GST control)"
4,CCACAG,"1.01 fold enrichment (6-mer frequency, TF over GST control)"
5,ATGCGT,"1.01 fold enrichment (6-mer frequency, TF over GST control)"
6,CACACC,"1.07 fold enrichment (6-mer frequency, TF over GST control)"
7,TTGACG,"1.1 fold enrichment (6-mer frequency, TF over GST control)"
8,GTCGAC,"1.02 fold enrichment (6-mer frequency, TF over GST control)"
9,CATGGC,"1.04 fold enrichment (6-mer frequency, TF over GST control)"
10,GCCGCA,"1.01 fold enrichment (6-mer frequency, TF over GST control)"
11,CGGCCC,"1 fold enrichment (6-mer frequency, TF over GST control)"
12,GTGGCA,"1.09 fold enrichment (6-mer frequency, TF over GST control)"
13,GCAGCC,"1.03 fold enrichment (6-mer frequency, TF over GST control)"

# Biological target: T4, SPIC (Homo sapiens, UniProt Q8N5J4 1-248)
# T4 sequence: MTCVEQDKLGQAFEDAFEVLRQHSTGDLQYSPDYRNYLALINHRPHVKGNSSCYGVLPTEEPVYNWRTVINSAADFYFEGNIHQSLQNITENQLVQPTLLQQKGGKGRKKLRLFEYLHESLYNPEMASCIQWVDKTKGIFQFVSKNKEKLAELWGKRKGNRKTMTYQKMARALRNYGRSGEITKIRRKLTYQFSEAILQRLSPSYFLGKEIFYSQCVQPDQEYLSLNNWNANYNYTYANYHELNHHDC
# Test: as above
# Conditions: protein: recombinant; tags: N-terminal GST; dsDNA, one strand shown
# In short: as §1
row,Sequence,binding signal
1,GATACA,"1.07 fold enrichment (6-mer frequency, TF over GST control)"
2,TCGTTA,"1.02 fold enrichment (6-mer frequency, TF over GST control)"
3,ATGCGT,"1.07 fold enrichment (6-mer frequency, TF over GST control)"
4,CTTGAG,"1.12 fold enrichment (6-mer frequency, TF over GST control)"
5,AGGCCC,"1.08 fold enrichment (6-mer frequency, TF over GST control)"
6,CACACC,"1.09 fold enrichment (6-mer frequency, TF over GST control)"
7,TGATTG,"1.05 fold enrichment (6-mer frequency, TF over GST control)"
8,GTGTAC,"1.2 fold enrichment (6-mer frequency, TF over GST control)"
9,GTCGAC,"1.07 fold enrichment (6-mer frequency, TF over GST control)"
10,ACTGTC,"1.09 fold enrichment (6-mer frequency, TF over GST control)"
11,CATGGC,"1.05 fold enrichment (6-mer frequency, TF over GST control)"
12,GTTTGT,"1.01 fold enrichment (6-mer frequency, TF over GST control)"
13,ACTCGG,"1.08 fold enrichment (6-mer frequency, TF over GST control)"
14,TGGCGT,"1.04 fold enrichment (6-mer frequency, TF over GST control)"
15,AATGTG,"1.02 fold enrichment (6-mer frequency, TF over GST control)"
16,GCGTTG,"1.03 fold enrichment (6-mer frequency, TF over GST control)"
17,CCCGCG,"1.05 fold enrichment (6-mer frequency, TF over GST control)"
18,GTGGCA,"1.04 fold enrichment (6-mer frequency, TF over GST control)"
19,GCAGCC,"1.03 fold enrichment (6-mer frequency, TF over GST control)"
